# Data reported in PubChem BioAssay (NCI).
# The panel holds about 83,000 compounds, 20% with a hit somewhere; the sample as a whole holds those more often.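 Method: cells in 96-well plates; compound added at one concentration; 48 h incubation; percent growth measured; values under 10 scored active.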 Values without a mark were called inactive. Active and inactive are the calls of the source.
# System: SK-MEL-5 melanoma
# Experiment: NCI-60 one-dose screen, 48 h (100 = growth as untreated, 0 = no growth, -100 = all killed)
# Details: 10 µM unless noted
# Experimental: Growth inhibition of the SK-MEL-5 human tumor cell line is measured as a screen for anti-cancer activity. Cells are grown in 96 well plates and exposed to the test compound for 48 hours. Compounds are tested at a single concentration, which is 10^-5 M for most compounds. The reported endpoint is percent growth (GI% or GIPRCNT), where numbers from 0 - 100% represent growth inhibition, and numbers from -100% - 0 represent cell death. For example, a value of 40 represents 60% growth inhibition. A value of 0 means no net growth occurred over the course of the experiment. A value of -40 indicates 40% of cells at the beginning of the experiment died by the end of the experiment. A value of -100 means all cells are dead at the end of the experiment.
# NCI-60 Human Tumor Cell Lines Screen was performed using the standard one-dose NCI protocol, which is described in more detail at https://dtp.cancer.gov/discovery_development/nci-60/default.htm.
# Compounds with GIPRCNT values below 10 were considered active. Activity score was based on GIPRCNT using the following formula: […]
# Score is 0 for GIPRCNT values of 100 or above, 50 for GIPRCNT values of 0, and 100 for GIPRCNT values of -100.
row,Compound,growth
1,CC(=O)Nc1ccc(S(=O)(=O)NC(CCC(=O)Nc2ccc(Cl)cc2)C(=O)O)cc1 (stereo not given),97.7%
2,CCN1C(=O)N(CC)C2C1NN=c1s/c(=C\c3cccc(F)c3)c(=O)n12 (stereo not given),-30.7% (active)
3,Cc1nn(-c2ccc(Cl)cc2)c(=O)n1CCOc1ccccc1Cl,105%
4,NS(=O)(=O)c1ccc(CN2C(=O)c3cccc4cccc(c34)C2=O)cc1,96.8%
5,CCC1CCc2nc3sc(C(=O)Nc4cccc(C)c4)c(N)c3cc2C1 (stereo not given),54.5%
6,COc1ccc(/C=C2\Oc3cc(OCCN4CCCC4)ccc3C2=O)c(OC)c1,90.2%
7,COc1c(NC[C@H]2OC(O)[C@H](O)[C@@H](O)[C@@H]2O)c(=O)c1=O (stereo not given in full),100%
8,COc1cccc(/C=C2\SC(N3CCN(c4ccccn4)CC3)=NC2=O)c1,97.1%
9,O=C(Nc1ccc(I)cc1)c1cc([N+](=O)[O-])ccc1O,-0.402% (active)
10,CCN(CC)P(=O)(N(CC)CC)N(CCCSC/C=C(\C)CC/C=C(\C)CCC=C(C)C)CCCN1CCN(C)CC1,100%
11,COc1cc(/C=C2\CCCC3=C2NC(C)=NC3c2cc(OC)c(OC)c(OC)c2)cc(OC)c1OC (stereo not given),19.1%
12,COc1ccc(-c2nc3sccn3c2-c2ccnc(NCCNS(=O)(=O)c3ccc(C(F)(F)F)cc3)n2)cc1,-94.1% (active)
13,COc1cc(C2C=C(C)N=C3SC=C(C)N32)cc(OC)c1OC (stereo not given),-97.5% (active)
14,CCOC(=O)[C@H](CSSc1ncnc2cc[nH]c12)NC(=O)[C@@H](C)c1ccc2cc(OC)ccc2c1,45%
15,CN(C)C/C=C/C(=O)Nc1cc2c(Nc3ccc(F)c(Cl)c3F)ncnc2cc1OCCOC(F)F,37.5%
16,Nc1nn2cc(-c3ccc(Cl)s3)nc2c2ccccc12,84%
17,C=CCOc1ccc(/C(O)=C2\C(=O)C(=O)N(c3nccs3)C2c2ccccc2F)cc1 (stereo not given),94.7%
18,Cc1sc(N=Nc2ccc(N(C)C)cc2)[n+]([O-])c1C,99%
19,COc1ccc(/C(=N/O)c2cc(OC)c(OC)c(OC)c2)c(OC)c1N,14.4%
20,COc1cc2nc(SCc3cc(OC)c(OC)c(OC)c3)n(Cc3ccccc3)c(=O)c2cc1OC,-8.17% (active)

row,Compound,growth
1,COC(=O)c1ccc2nc(-c3cc4ccccc4n3C)n(CCCCOc3cc4c(cc3OC)C(=O)N3CCC[C@H]3C=N4)c2c1,-75.6% (active)
2,Cn1c(-c2nonc2NC(=O)c2ccc(F)cc2)nc2ccccc21,97.2%
3,COc1ccc(-c2nc(-c3nc4ccc(F)cc4[nH]3)cc3c2[nH]c2ccccc23)cc1,51.1%
4,COc1cccc(/C=C/c2c(C(=O)O)cccc2[N+](=O)[O-])c1OC,106%
5,N#CC1=C(N)n2nc(-c3ccncc3)nc2NC1c1cccc2ccccc12 (stereo not given),88.6%
6,COc1ccc(/C=C/C(=O)OCC(=O)NNC(=O)c2ccccc2)cc1OC,97.8%
7,CCCCC[C@@H]1Cc2cc(O)c(C(=O)O)c3c2[C@H](C[C@@]2(CCCO2)O3)O1,111%
8,N=C(N)c1ccc(-c2ccc(-c3ccc(Cl)cc3)o2)nc1,-98.8% (active)
9,CCCCCCOc1ccc(C2(Cl)c3ccccc3N(C)c3ccccc32)cc1,33.2%
10,COc1cc(C2CC(c3c(C)[n+]([O-])c4ccccc4[n+]3[O-])=NN2)cc(OC)c1OC (stereo not given),96%
11,COc1cc(NC(=O)CSc2nc3ccc(C)cc3c(=O)n2-c2ccccc2)cc(OC)c1OC,77.8%
12,O=c1oc2cc(OS(=O)(=O)c3ccc(F)cc3)ccc2c2c1CCCCC2,32.8%
13,Cc1cc2c(C(C)C)c(O)c(O)c(C=NCCCCC(=O)O)c2c(O)c1-c1c(C)cc2c(C(C)C)c(O)c(O)c(C=NCCCCC(=O)O)c2c1O,49.4%
14,CNC(C)=O,102%
15,CC(C)(C)OC(=O)N1C/C(=C\c2cccs2)C(=O)/C(=C/c2cccs2)C1,87.9%
16,NS(=O)(=O)c1ccc(NCC(=O)Nc2ccc(-c3nc4ccccc4s3)cc2)cc1,71.3%
17,CCC#CC[C@H]1C/C=C2/C(=O)C=C[C@@H]2C/C=C\CCCC(=O)O1,-85.6% (active)
18,CCN1C(=O)N(CC)C2Nn3c(s/c(=C4\C(=O)N(C5CCCC5)c5ccccc54)c3=O)=NC21 (stereo not given),34.8%
19,O=C(O)c1cn(C2CC2)c2cc(N3CCN(S(=O)(=O)c4ccc(Cl)c(Cl)c4)CC3)c(F)cc2c1=O,2.06% (active)
20,CCCCCCc1nc2c(c(C)nn2-c2ccccc2)c2c1CCCCC2,94.3%
